# Assay results: a collection of fitness landscapes (doi:10.1016/j.celrep.2020.107928)
# Whole data set: some 81,000 sequences, median “one-hybrid fitness for binding parS DNA” near -0.17, cut for the highest 2% near 0.51. Only a selection was taken, and the highest values are over-represented in it overall.
# B1: Caulobacter ParB omega fusion; a variant is named by its letters at X, in order, B8GW30 (parent)
# chain: MESVVVGEPGMSEGRRGLGRGLSALLGEVDAAPAQAPGEQLGGSREAPIEILQRNPDQPRRTFREEDLEDLSNSIREKGVLQPILVRPSPDTAGEYQIVAGERAWRAAQRAGLKTVPIMVRELDDLAVLEIGIIENVQRADLNVLEEALSYKVLMEKFERTQENIAQTIGKSXSHVANXMRLLXLPDEVQSYLVSGELTAXHARAIAAAADPVALAKQIIEGGLSVRETEALARKAPNLSAGKSKGGRPPRVKDTDTQALESDLSSVLGLDVSIDHRGSTGTLTITYATLEQLDDLCNRLTRGI
# Variants of: B1
# Assay: one-hybrid fitness for binding parS DNA (scaled: cognate 1, non-cognate 0); higher = stronger binding
# Conditions: with parS DNA site
# In short: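 In E. coli USO, a HIS3 reporter with its site placed 19 bp from the promoter was used to select Caulobacter ParB variants randomised at four specificity codons. Growth lasted 48 hours at 37°C on histidine-free M9 containing 0.1 mM IPTG and 5 mM 3-AT. Fitness was taken as the log change in variant-to-wild-type read ratio from Illumina sequencing of pre- and post-selection plasmids, rescaled between the non-cognate and cognate sites.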
row,Variant,one-hybrid fitness for binding parS DNA
1,NVQI,≤ 0.2
2,QQQV,≤ 0.2
3,WSWS,≤ 0.2
4,QFTQ,≤ 0.2
5,VLWE,≤ 0.2
6,PVLP,≤ 0.2
7,RYNS,0.872
8,RYDN,0.407
9,RYDS,0.987
10,RYND,0.213
11,RYDD,≤ 0.2
12,RYNH,≤ 0.2
13,EDLC,≤ 0.2
14,ANQD,≤ 0.2
15,TARG,≤ 0.2
16,KMSG,≤ 0.2
17,RYED,≤ 0.2
18,RYEM,0.275
19,RYEH,≤ 0.2
20,RYEC,0.926
21,RYEK,≤ 0.2
22,RYEP,≤ 0.2
23,RYEF,0.236
24,RYEG,0.901
25,RYEY,0.434

row,Variant,one-hybrid fitness for binding parS DNA
1,RYET,0.772
2,RYEN,0.348
3,RYES,0.975
4,PNCQ,≤ 0.2
5,QNHC,≤ 0.2
6,RNEA,0.253
7,CLSL,≤ 0.2
8,SSKF,≤ 0.2
9,VNMC,≤ 0.2
10,RMAC,0.994
11,RMFC,0.966
12,RMFN,0.459
13,RMAF,0.253
14,RMAK,≤ 0.2
15,RMFR,≤ 0.2
16,MTRT,≤ 0.2
17,LSYV,≤ 0.2
18,LACS,≤ 0.2
19,RKDS,0.886
20,RKDP,≤ 0.2
21,RKNH,≤ 0.2
22,RKNS,0.766
23,RKDD,≤ 0.2
24,RKNN,0.327
25,QQTE,≤ 0.2

row,Variant,one-hybrid fitness for binding parS DNA
1,TVLW,≤ 0.2
2,QYWT,≤ 0.2
3,AHYS,≤ 0.2
4,RWAP,≤ 0.2
5,RWFR,≤ 0.2
6,RWFC,0.6
7,RWAH,≤ 0.2
8,RWFM,≤ 0.2
9,RWAC,0.721
10,HYMG,≤ 0.2
11,CCLT,≤ 0.2
12,HCNG,≤ 0.2
13,RVFF,0.303
14,RVAD,≤ 0.2
15,RVAC,0.982
16,RVAP,≤ 0.2
17,RVFR,≤ 0.2
18,RVFC,0.972
19,YKSS,≤ 0.2
20,DLKY,≤ 0.2
21,KPVK,≤ 0.2
22,RTYF,0.259
23,RTRF,0.627
24,RSKF,0.35
25,RTDF,≤ 0.2

row,Variant,one-hybrid fitness for binding parS DNA
1,RPKF,≤ 0.2
2,RCKF,0.541
3,RTKF,0.734
4,RTVF,≤ 0.2
5,RWHR,≤ 0.2
6,RPGM,≤ 0.2
7,VKLS,≤ 0.2
8,EMNC,≤ 0.2
9,QAGG,≤ 0.2
10,VSVK,≤ 0.2
11,LNGG,≤ 0.2
12,RVPP,≤ 0.2
13,RVIS,0.981
14,RVPD,≤ 0.2
15,RVID,≤ 0.2
16,RVPS,0.812
17,RVIP,≤ 0.2
18,PTIM,≤ 0.2
19,CNLM,≤ 0.2
20,LLRY,≤ 0.2
21,EDTE,≤ 0.2
22,RSYF,0.233
23,RSDF,≤ 0.2
24,RSYG,0.991
25,RSNG,1

row,Variant,one-hybrid fitness for binding parS DNA
1,RSDG,0.84
2,RENG,0.302
3,RPNG,≤ 0.2
4,RCNG,0.966
5,RSNK,≤ 0.2
6,RDNG,≤ 0.2
7,REDG,≤ 0.2
8,RSYR,≤ 0.2
9,YWPS,≤ 0.2
10,CLAE,≤ 0.2
11,SEHQ,0.354
12,DVPP,≤ 0.2
13,PLMI,≤ 0.2
14,HVLG,≤ 0.2
15,AYDG,≤ 0.2
16,RDDG,≤ 0.2
17,RCDG,0.959
18,RPDG,≤ 0.2
19,EYDG,≤ 0.2
20,SQTL,≤ 0.2
21,RCIC,0.906
22,RKIC,0.811
23,RSIH,≤ 0.2
24,RAPC,0.485
25,RDIC,≤ 0.2

row,Variant,one-hybrid fitness for binding parS DNA
1,RKIF,≤ 0.2
2,RPIC,≤ 0.2
3,RSIN,0.269
4,RSIC,0.718
5,RAIM,0.209
6,RKPC,0.488
7,RAIC,0.782
8,ARLT,≤ 0.2
9,THAD,≤ 0.2
10,PYVA,≤ 0.2
11,HQCG,≤ 0.2
12,HLKN,≤ 0.2
13,RHIC,0.651
14,RHPC,0.367
15,RHIN,≤ 0.2
16,RNKP,≤ 0.2
17,RNVC,0.599
18,RNVR,≤ 0.2
19,RNKD,≤ 0.2
20,RNKC,0.917
21,RNVF,≤ 0.2
22,IKLC,≤ 0.2
23,LQAE,≤ 0.2
24,IYHY,≤ 0.2
25,VEVT,≤ 0.2

row,Variant,one-hybrid fitness for binding parS DNA
1,NPKT,≤ 0.2
2,ITLC,≤ 0.2
3,ARFV,≤ 0.2
4,RIKN,0.451
5,RIVF,0.378
6,RIVG,0.946
7,RIVR,≤ 0.2
8,RIKK,≤ 0.2
9,RIKG,0.959
10,HGLV,≤ 0.2
11,DGHT,≤ 0.2
12,QIRE,≤ 0.2
13,RTPC,0.625
14,RTIM,0.279
15,RTPF,≤ 0.2
16,RTIC,0.912
17,RTIY,0.418
18,QSQK,≤ 0.2
19,CSYS,≤ 0.2
20,TQQS,≤ 0.2
21,RYNC,0.86
22,RYNP,≤ 0.2
23,RYDC,0.949
24,RYNN,0.364
25,RYDQ,0.223

row,Variant,one-hybrid fitness for binding parS DNA
1,RYDY,0.422
2,PYET,≤ 0.2
3,QEHT,≤ 0.2
4,KIRI,≤ 0.2
5,THLT,≤ 0.2
6,CDLR,≤ 0.2
7,RINA,0.596
8,NINA,≤ 0.2
9,RIDA,0.55
10,GNPS,≤ 0.2
11,RCND,≤ 0.2
12,VLGC,≤ 0.2
13,NLPL,≤ 0.2
14,PQIT,≤ 0.2
15,SCSQ,≤ 0.2
16,QQAG,≤ 0.2
17,RKIH,≤ 0.2
18,RKPP,≤ 0.2
19,RKIG,0.855
20,RKPD,≤ 0.2
21,RKIN,0.322
22,RKPG,0.552
23,MVDG,≤ 0.2
24,KIKY,≤ 0.2
25,NDWV,≤ 0.2

row,Variant,one-hybrid fitness for binding parS DNA
1,VADQ,≤ 0.2
2,INHN,≤ 0.2
3,RPKW,≤ 0.2
4,RTYW,0.262
5,RTVW,0.218
6,RTRW,0.542
7,RTDW,≤ 0.2
8,RTKW,0.668
9,NNGS,≤ 0.2
10,PVIL,≤ 0.2
11,PSIS,≤ 0.2
12,TSQY,≤ 0.2
13,PQCN,≤ 0.2
14,RTNH,≤ 0.2
15,RTDP,≤ 0.2
16,RTDD,≤ 0.2
17,RTNG,0.968
18,RTNF,0.403
19,RTDG,0.935
20,MGVN,≤ 0.2
21,DGDV,≤ 0.2
22,WCVR,≤ 0.2
23,CTRY,≤ 0.2
24,YMTL,≤ 0.2
25,CALA,≤ 0.2

row,Variant,one-hybrid fitness for binding parS DNA
1,RNLG,0.831
2,RNLY,0.303
3,RNSH,≤ 0.2
4,RNWG,0.651
5,RNLQ,≤ 0.2
6,RNSD,≤ 0.2
7,RNSG,0.921
8,RNWM,≤ 0.2
9,RNWQ,≤ 0.2
10,RNGG,0.841
11,RNGH,≤ 0.2
12,RNGN,0.242
13,DCGR,≤ 0.2
14,MWMK,≤ 0.2
15,TMVR,≤ 0.2
16,TWPL,≤ 0.2
17,YNCT,≤ 0.2
18,YGAI,≤ 0.2
19,AARF,≤ 0.2
20,ITIY,≤ 0.2
21,RNYG,0.789
22,RNQF,≤ 0.2
23,RNQQ,≤ 0.2
24,RNHK,≤ 0.2
25,RNHM,≤ 0.2

row,Variant,one-hybrid fitness for binding parS DNA
1,RNYR,≤ 0.2
2,RNHG,0.866
3,RNCF,≤ 0.2
4,RNYP,≤ 0.2
5,RNCG,0.771
6,RNQG,0.882
7,RNCH,≤ 0.2
8,GTAW,≤ 0.2
9,LGVR,≤ 0.2
10,PMST,≤ 0.2
11,LAKV,≤ 0.2
12,PYNM,≤ 0.2
13,TKAL,≤ 0.2
14,PHQS,≤ 0.2
15,QTGN,≤ 0.2
16,NQIG,≤ 0.2
17,LHGR,≤ 0.2
18,WVYT,≤ 0.2
19,VPRP,≤ 0.2
20,RNRG,0.94
21,RNRK,≤ 0.2
22,RNRY,0.503
23,FALT,≤ 0.2
24,KIQT,≤ 0.2
25,TSHI,≤ 0.2

row,Variant,one-hybrid fitness for binding parS DNA
1,RVVR,≤ 0.2
2,RVKC,0.813
3,RVVQ,≤ 0.2
4,RVKR,≤ 0.2
5,RVVC,0.914
6,RVKF,0.355
7,DKVG,≤ 0.2
8,QKKI,≤ 0.2
9,HVMR,≤ 0.2
10,RFES,0.881
11,RLES,1
12,RFEP,≤ 0.2
13,RCEP,≤ 0.2
14,RLEP,≤ 0.2
15,RFEN,0.342
16,RPES,≤ 0.2
17,RAED,≤ 0.2
18,RLEH,0.228
19,RAEN,0.337
20,RCES,1.02
21,RAES,0.948
22,SMRL,≤ 0.2
23,HSNG,≤ 0.2
24,IHDA,≤ 0.2
25,GPGK,≤ 0.2

row,Variant,one-hybrid fitness for binding parS DNA
1,LPNM,≤ 0.2
2,LTRT,≤ 0.2
3,GAAR,≤ 0.2
4,NIPL,≤ 0.2
5,RREN,0.3
6,RGEN,≤ 0.2
7,RGED,≤ 0.2
8,RSES,0.902
9,RHEN,0.369
10,RRED,≤ 0.2
11,RSEH,≤ 0.2
12,RRES,0.752
13,RHES,0.962
14,RGES,0.554
15,RHED,≤ 0.2
16,RSEP,≤ 0.2
